This is a sample that favours compounds with a hit; in the whole collection about 10% have one here.
Gal4-VP16 FLuc = counter-screen for ROR gamma inhibitors: Gal4-VP16 reporter; Drosophila S2 Gal4-VP16 UAS-luciferase, luminescence, 20 h; Potency, µM (highest dose often 53.6 µM), for inactives: at the highest dose activity, negative = inhibition, actives largely listed as inhibitors; 310,000 compounds, 3.5% hits; AID 2546;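 also: Gal4-VP16 expression switched on by copper sulfate through the metallothionein promoter; % is scaled to controls: 0 for no effect and ±100 for the full control effect; nearly all actives have a fitted effect of over 50% in size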
MCF10A rerep = DNA re-replication induction in MCF 10a cells. MCF 10A DNA re-replication, Hoechst nuclear intensity, 48 h. Potency, µM (highest dose often 46.1 µM), for inactives: at the top dose activity, positive = re-replication, actives largely listed as activators. 350,000 compounds, 2.9% hits. AID 624296; also: % of control where 0% means no effect; nearly all actives have a fitted effect of over 50% in size
SW480 rerep = inducers of DNA re-replication in SW480 colon cancer cells | SW480 DNA re-replication, Hoechst DNA content imaging, 48 h | Potency, µM (top dose mostly 46.1 µM), for the others: top-dose re-replication activation, actives largely listed as activators | 340,000 compounds, 1.8% hits; also: % of control where 0% means no effect; nearly all actives have a fitted effect of over 55% in size
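Compounds, transferred as 23 nL by pin tool, were incubated with cells for 48 hr; DNA content per nucleus was then quantified by Hoechst staining and fluorescence plate imaging.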
RORg inh = inhibitors of mouse ROR gamma transcriptional activity. P51450. Drosophila S2 Gal4-RORgamma UAS-luciferase reporter, 20 h. Potency, µM (highest dose often 53.6 µM), for inactives: at the top dose activity change, negative = inhibition, hits mostly inhibitors. 310,000 compounds, 5.4% hits; also: % is scaled to controls: 0 for no effect and ±100 for the full control effect; nearly all actives have a fitted effect of over 60% in size
Target sequence (P51450 whole entry, looked up, the tested form may be a part): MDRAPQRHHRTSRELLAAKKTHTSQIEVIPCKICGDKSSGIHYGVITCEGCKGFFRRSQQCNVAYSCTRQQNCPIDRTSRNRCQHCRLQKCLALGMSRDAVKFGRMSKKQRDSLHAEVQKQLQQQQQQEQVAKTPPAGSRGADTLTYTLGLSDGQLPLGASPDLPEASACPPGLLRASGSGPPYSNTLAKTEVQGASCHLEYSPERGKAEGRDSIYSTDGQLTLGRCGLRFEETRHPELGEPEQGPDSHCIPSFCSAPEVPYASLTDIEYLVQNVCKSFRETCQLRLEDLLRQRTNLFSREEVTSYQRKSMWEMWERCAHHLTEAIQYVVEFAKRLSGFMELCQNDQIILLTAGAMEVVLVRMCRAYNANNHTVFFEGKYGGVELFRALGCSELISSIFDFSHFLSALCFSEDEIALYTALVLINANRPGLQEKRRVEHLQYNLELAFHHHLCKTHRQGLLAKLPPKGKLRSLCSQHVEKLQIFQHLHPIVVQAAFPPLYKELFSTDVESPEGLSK
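A Gal4/UAS one-hybrid system in insect cells: metallothionein-promoter Gal4–ROR gamma fusion plus Photinus luciferase reporter. Copper sulfate 700 uM final, 20 hr ambient incubation, luminescent detection after 10 min with reagent.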
ELG1 DNA repair = blocks ELG1-dependent DNA repair in HEK293T cells; HEK293T ELG1-luciferase reporter, luminescence, 16 h; DNA damage induced by 5-fluorouridine; Potency, µM (titrated, usually from 46.1 µM), for inactives: top-dose activity change, negative = inhibition, usual class: inhibitors; 330,000 compounds, 2.3% hits; also: % is scaled to controls: 0 for no effect and ±100 for the full control effect; nearly all actives have a fitted effect of over 55% in size
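Cells (2,000 per well) received 5-fluorouridine plus test compound or DMSO and were incubated 16 hr at 37 °C, 5% CO2. Luciferase activity was read by luminescence 30 min after ONE-Glo addition; signal suppression marked inhibition of damage-induced ELG1 function.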
Numbers without * were called inactive; ? = inconclusive; nt = no result shown; [ ] = dose if it differs, or a comment. Calls follow the shape of the dose curve; as a rule, active = well fitted curve in the direction sought with a large enough effect; inconclusive = small, poorly fitted or top-dose-only effect, or another doubt; inactive = no such curve, though single readings can be large; an effect the other way counts as inactive or inconclusive. Potency is read from the fitted curve at half-maximal effect.

SMILES	Gal4-VP16 FLuc	MCF10A rerep	SW480 rerep	RORg inh	ELG1 DNA repair
COc1ccc(-n2c(N)cc(=O)nc2SCC(=O)NC2CCCCC2)cc1	nt	-0.3%	1.4%	nt	nt
C[C@H](NC(=O)[C@@H]1CSC2c3ccccc3C(=O)N21)C(=O)NCc1c(F)cccc1Cl (some centres undefined)	0.0%	7.3%	-2.5%	31.2%	-0.7%
COc1ccc(NC(=O)c2ccc3c(c2)NC(=O)CS3)cc1S(=O)(=O)Nc1ccc(Br)cc1	?	0.8%	14.2%	-43.2%	11.6µM*
CC(C)C[C@H](NC(=O)c1nc[nH]c1C(=O)N1CCC(C)CC1)C(=O)OC(C)(C)C	?	?	12.2%	15.8µM*	16.6%
Cc1cc(O)c(C2=Nc3ccccc3SC(c3ccc(Cl)cc3)C2)c(=O)o1 (centres undefined)	20.2%	5.17µM*	nt	-14.9%	?
Cc1cc(C)c(C)c(S(=O)(=O)N2CCN(CC(=O)c3c(N)n(Cc4ccccc4)c(=O)n(C)c3=O)CC2)c1C	?	13µM*	?	4.9%	?
CCOC(=O)[C@H]1[C@H]2COc3ccc(OC)cc3[C@@H]2N2C(=O)c3cc(C)ccc3NC(=O)[C@@]12C	nt	1.4%	-1.9%	nt	-8.3%
O=C(Nc1ccc(S(=O)(=O)NCc2ccccc2)cc1)C1CCCCC1	1.4%	1.7%	2.6%	35.2%	-7.5%
O=C(Cc1ccc(Cl)cc1)NCCc1c[nH]c2ccccc12	nt	-11.8%	-2.8%	nt	nt
COc1ccc(-c2c(C)nn3c(N4CCC(C(=O)NCCN(C)C)CC4)cc(C)nc23)cc1OC	-1.5%	10.5%	-6.6%	-27.2%	7.9%
NC(=O)NCC(N)C(=O)O (centres undefined)	-2.5%	nt	nt	-8.3%	nt
C=CCn1c(-c2csc3c2CCC(C)C3)n[nH]c1=S (centres undefined)	2.51µM*	?	-1.9%	1.41µM*	6.1%
C(=C\c1ccccc1)/C=N/Nc1nc(N2CCCCC2)nc(N2CCCCC2)n1	-1.3%	1.9%	-0.7%	0.794µM*	0.0%
C/C(=N\Nc1ccccn1)c1ccc(N2CCOCC2)cc1	?	2.0%	-4.4%	7.08µM*	?
O=c1nc(Nc2cccc(Cl)c2)oc2cc(Cl)oc(=O)c12	1.3%	16.4µM*	17.8%	7.2%	?
Cc1ccc(C(=O)N2CCN(c3ccc(NC(=S)NC(=O)Cc4ccccc4)cc3)CC2)cc1	8.91µM*	?	-2.5%	5.62µM*	0.0%
O=C(NCc1ccccc1Cl)NCc1ccccc1Cl	-2.1%	0.5%	-18.1%	22.9%	?
Cc1ccc2c(=O)n3c(nc2c1)C(CC(C)C)NC(=O)c1ccc(Cl)cc1-3 (centres undefined)	nt	nt	nt	nt	-2.3%
CCOC(=O)c1ccc2ncc(C(=O)OCC)c(Nc3ccc(N4CCOCC4)cc3)c2c1	?	13.0%	?	-1.7%	10.3µM*
CC(=O)Nc1nc(C)c(-c2csc(Nc3ccccn3)n2)s1	5.3%	?	1.0%	?	?
Cc1cc(C)c2cc(CN(CCN3CCCC3)C(=O)Nc3ccc(F)cc3)c(=O)[nH]c2c1	-17.8%	24.1%	15.1%	-4.8%	?
O=C(COc1ccc(/C=N/NC(=O)c2ccccc2)cc1)Nc1ccc([N+](=O)[O-])cc1	-9.8%	1.1%	-1.8%	-6.5%	-3.4%
O=[N+]([O-])c1ccc(CSc2nnc(SCc3ccc(Cl)cc3)s2)cc1	-2.3%	-1.7%	13.8%	?	23.4%
Cc1cc(NC(=O)COC(=O)c2ccc(S(=O)(=O)N3CCCc4ccccc43)cc2)no1	-6.2%	9.2µM*	14.6µM*	-0.6%	?
O=C1NC2c3c(I)sc(I)c3C(=O)C2O1 (centres undefined)	nt	13µM*	16.4µM*	nt	nt
SMILES	Gal4-VP16 FLuc	MCF10A rerep	SW480 rerep	RORg inh	ELG1 DNA repair
O=c1[nH]c(C2CCN(S(=O)(=O)c3ccc(F)cc3)CC2)nc2c1nnn2Cc1ccc2c(c1)OCCO2	-1.8%	20.0%	10.5%	?	25.9µM*
C[C@H](CO)N1C[C@H](C)[C@@H](CN(C)S(=O)(=O)c2ccccc2)Oc2ccc(NC(=O)Nc3ccccc3)cc2C1=O	nt	-13.0%	-2.4%	nt	20.6µM*
Cc1[nH]c2ccc(C(=O)O)cc2c1C	?	23.1µM*	25.9µM*	18.0%	?
CN=C1c2cc3cc(OC)ccc3n2CCN1Cc1ccccc1	-4.2%	20.6µM*	11.2µM*	-4.6%	?
COc1cc(C(=O)OCC(C)=O)ccc1OCc1c(C)noc1C	0.3%	20.6µM*	16.4µM*	-31.6%	?
N/C(=N\OCc1ccc([N+](=O)[O-])cc1)c1ccccn1	2.51µM*	-3.7%	1.2%	1.58µM*	?
C[C@@]12C(=O)Nc3ccc(Br)cc3C(=O)N1[C@H]1c3cc(Cl)ccc3OC[C@@H]1[C@@H]2c1ccccc1	nt	8.6%	8.2%	nt	-12.1%
Cc1c(-c2ccc(Br)cc2)nc2ccccn12	?	?	-3.6%	10µM*	?
CCSC1=NCCN1C(=O)c1ccc(S(=O)(=O)N(C)C)cc1	-10.6%	6.8%	-4.7%	1.2%	-2.0%
COc1ccc(O[C@H]2C=C[C@@H](c3ccccc3)O[C@H]2COC(=O)CC/C(C)=N\O[C@@H](C)c2cc(-c3c(C)cc(C)cc3C)no2)cc1	2.8%[10 µM]	nt	nt	13.7%[10 µM]	nt
N#Cc1c2n(c3c(=O)n(Cc4ccccc4Cl)cnc13)CCCCC2	2.0%	11.6µM*	-1.1%	?	?
CC1CCN(c2ccc(-c3cccs3)nn2)CC1	2µM*	0.3%	16.8%	2µM*	?
Cc1ccc2oc(=O)c(/C=C(\O)c3sc(C)nc3C)nc2c1	?	15.7%	-3.6%	?	-13.1%
CCc1ccc(/C=N/n2c(C)cc(C)c(C#N)c2=O)cc1	1.4%	15.8%	-51.9%	?	11.7%
Clc1cccc(Cl)c1Cn1cnc2c(NCc3ccco3)ncnc21	-8.2%	15.8µM*	10µM*	0.8%	?
Cc1nc(N/N=C\c2ccc3c(c2)OCO3)sc1C	?	20.3%	1.9%	-38.8%[1.91 µM]	?
COc1ccc(S(=O)(=O)/N=C2\C=C(Nc3ccc(O)cc3)C(=O)c3ccccc32)cc1	5.62µM*	4.61µM*	16.4µM*	10µM*	5.8µM*
O=C(NNC(=O)c1ccccc1OCc1ccccc1)c1ccccc1O	11.2µM*	0.3%	?	6.31µM*	?
COc1ccc(N/C=C(\C=C\C#N)S(=O)(=O)c2ccccc2)cc1	?	3.66µM*	?	4.8%	3.2%
O=C(O)CSc1ncnc2nc[nH]c12	0.2%	-3.2%	-2.2%	-27.5%	-2.6%
COc1ccc(-n2c(=O)c3c4c(sc3n3c(=S)[nH]nc23)CCCC4)cc1	12.6µM*	8.9%	-3.2%	7.94µM*	8.5%

Screening results: PubChem, National Center for Advancing Translational Sciences (NCATS)
